Screening results: PubChem BioAssay, National Center for Advancing Translational Sciences (NCATS)
FMDV antiviral: Primary qHTS Assay for Foot and Mouth Disease Virus Antivirals against NCGC Sytravon and CBC Compound Libraries: Firefly Luciferase Signal | FMDV antiviral cell assay, firefly luciferase signal | Potency, µM (series often up to 57.5 µM), without a hit: at the highest dose activity change, negative = inhibition, hits mostly inhibitors | actives 0.23% (n = 120,000) | AID 1745856, 2022; note: nearly all actives have a fitted effect of over 60% in size
FMDV Renilla: Primary qHTS Assay for Foot and Mouth Disease Virus Antivirals against NCGC Sytravon and CBC Compound Libraries: Renilla Luciferase Signal; actives 0.32% (n = 120,000); FMDV replicon cells, Renilla luciferase signal; Potency, µM (highest dose often 57.5 µM), for inactives: at the top dose activity change, negative = inhibition, hits mostly inhibitors; AID 1745857, 2022; note: nearly all actives have a fitted effect of over 55% in size
Active calls of the source: *; ? = inconclusive; [ ] = dose if it differs, or a comment. Shown are actives, neighbours in structure and some others; about 0.51% of the full set was active somewhere. Calls come from the whole dose curve. % is set by controls: 0 for no effect and ±100 for the full control effect; potency is the fitted concentration of half-maximal effect.

SMILES	FMDV antiviral	FMDV Renilla
COc1cc(CN2CCC(C(O)(c3ccccc3)c3ccccc3)CC2)ccc1OCc1ccccc1	?	35.5µM*
Cc1cc(C(=O)Cn2c(Cl)nc3c2c(=O)n(C)c(=O)n3C)c(C)n1CCc1ccccc1	28.2µM*	7.94µM*
CCN(CC)S(=O)(=O)c1cc(-c2onc(C)c2C)ccc1OC	-8.9%	101.0%
CCC(C)[C@H](NC(=O)Nc1cc(-c2n[nH]c(=O)c3ccccc23)ccc1C)C(=O)OC (stereo not given in full)	-27.1%	-29.4%
COc1ccc(Cn2c(C(=O)O)c(CNCc3ccccc3F)c3ccc(OC)cc32)cc1	35.5µM*	0.0%
Cc1nsc(N)c1C(=O)OCc1csc(-c2ccccc2)n1	-13.3%	1.78µM*
CNC(=O)NC(=O)CSc1ncnc2ccccc12	-6.2%	-21.4%
Cc1ccc(-c2cc(C(=O)OCC(=O)NC(=O)C3CCCCC3)c3ccccc3n2)o1	18.4%	-12.3%
CCOc1ccc(C(=O)Nc2ccc(-n3nncc3-c3ccc(OC)cc3)cc2)cc1	-14.3%	-5.1%
Cc1nc(-c2ccc(CNC(=O)c3nccnc3N)s2)cs1	?	8.91µM*
COc1cc(OC)c(NC(=O)NCc2ccc3c(c2)CCN3C(C)=O)cc1Cl	-8.6%	-3.6%
CC(=O)c1c(C)[nH]c(C(=O)CSc2ccc(Br)cc2)c1C	48.1%	-18.4%
COc1ccc(-n2ccnc(NCCc3ccccc3)c2=O)cc1OC	-1.9%	4.7%
CC(=O)c1c(C)[nH]c(C(=O)C(C)OC(=O)c2ccc(F)cc2Cl)c1C (stereo not given)	20µM*	8.91µM*
COc1ccc(NC(=O)COc2ccccc2C)c2cccnc12	?	14.1µM*
O=C(Nc1ccc(Br)cc1)c1cccc(S(=O)(=O)N2CCc3ccccc32)c1	31.6µM*	3.98µM*
COc1cccc(CN2CCC(C(O)(c3ccccc3)c3ccccc3)CC2)c1OC	?	16.5%[1.06 µM]
Cn1nc(C(=O)OCC(=O)Nc2ccc(OCc3ccccc3)cc2)c2ccccc2c1=O	119.8%	1.5%
CSc1ccc(NC(=O)c2ccc3c(c2)NC(=O)CCS3)cc1	?	10µM*
Cc1nnsc1C(=O)Nc1ccc(S(=O)(=O)N2CCCCC2)cc1	-8.9%	-2.9%
Cc1cc2ccccc2n1-c1ccc(C(=O)N2CCC(C(=O)NCc3ccc(Cl)cc3)CC2)s1	25.1µM*	?
COc1ccc(C(=O)NCCc2csc(-c3ccc(Cl)cc3)n2)cc1	-16.3%	-21.8%
O=C(Nc1cccnc1)C1=C(c2ccccc2)S(=O)(=O)CCO1	?	25.1µM*
COc1ccc(NC(=O)c2ccccc2Cl)c2cccnc12	14.3%	-13.4%
COc1ccccc1NC(=O)NCCn1c(C(F)(F)F)nc2ccccc21	8.8%	14.5%
SMILES	FMDV antiviral	FMDV Renilla
CCOC(=O)c1cc(NC(=O)c2cccc(-c3cc4ccccc4oc3=O)c2)ccc1N1CCOCC1	14.5%	6.1%
CC(=O)c1c(C)[nH]c(C(=O)C(C)OC(=O)c2ccc(F)cc2)c1C (stereo not given)	-24.1%	-6.3%[1.06 µM]
CCc1ccccc1Nc1nn2c(=O)c3ccc(C(=O)NC(C)c4ccccc4)cc3nc2s1 (stereo not given)	11.2µM*	?
Cc1cc(C)n(-c2nc3c(c(=O)n(CCc4ccccc4)c(=O)n3C)n2CCC(C)C)n1	?	5.01µM*
COc1ccccc1/C=C/c1nc(C#N)c(N2CCN(Cc3ccccc3)CC2)o1	-5.5%	-18.4%
CN(C)CCCNC(=O)c1cc(-c2ccccc2)nc2ccccc12	-10.6%	-13.6%
Cc1ccc(F)cc1S(=O)(=O)N(Cc1cc(CN2CCOCC2)cs1)c1ccc(F)cc1	8.0%	9.5%
COc1cccc(C(=O)NN2CC(O)=C(c3nc(-c4ccc(Br)cc4)cs3)C2=N)c1	1.7%	-6.2%
C(#CCN1CCN(CC#CCOCCOCc2ccccc2)CC1)COCCOCc1ccccc1	4.47µM*	5.01µM*
CN(Cc1cccs1)C(=O)Cc1n[nH]c(=O)c2ccccc12	14.5%	-0.5%
COC(=O)Cc1c(C)c2ccc(OCC(=O)C(C)(C)C)c(C)c2oc1=O	?	28.2µM*
N#Cc1c(N)sc2c1-c1ccccc1CC2	37.1%	51.4%
CC(OC(=O)c1ccc2c(c1)NC(=O)CS2)C(=O)c1ccccc1 (stereo not given)	84.1%	14.1%
CN1CCN(CCOc2ccc3cc(-c4ccccc4)c(=O)oc3c2)CC1	179.1%	-5.9%
Cc1cccc(-n2nnnc2S(C)(=O)=O)c1	28.2µM*	?
COc1cccc(NC(=O)CN(C)S(=O)(=O)c2ccc3nc(C)sc3c2)c1	15.5%	-8.3%
Cc1cccc(CN2CCCN(c3cccc(C(=O)N4CCN(c5ccccc5)CC4)c3)C2=O)c1	?	10µM*
COc1ccc(OCC(=O)N2CCC(c3nc4ccccc4s3)CC2)cc1	28.2µM*	25.1µM*
CNC(=O)c1ccc2c(c1)NC(=O)CCS2	9.5%	-1.3%[1.06 µM]
CC(=O)N1CCN(c2ccccc2NC(=O)c2ccc(-c3ccccc3)cc2)CC1	83.0%	54.4%
COC(=O)c1cccc(CNC(=O)c2ccccc2C(=O)O)c1	2.6%	8.7%
COc1ccc(/C=C(/C#N)C(=O)C(C)C)cc1O	9.8%	10.2%
Cc1ccc(NS(=O)(=O)c2ccc(-c3cnc(C4CC4)o3)cc2)cc1F	-25.7%	135.4%
Cc1ccc(Cl)cc1N1CCN(C(=O)C2CCN(c3nnc(-n4c(C)ccc4C)s3)CC2)CC1	10µM*	?
CN1CCN(c2ccc(C#N)cn2)CC1	0.1%	15.2%
SMILES	FMDV antiviral	FMDV Renilla
Cc1ccc(NC(=O)c2ncoc2-c2cccc(Cl)c2)c(C)c1	-11.6%	-15.8%
COc1cc(C(=O)Nc2ccccc2-c2nc(-c3ccccc3)no2)cc(OC)c1OC	2.8%	-3.1%
CC(C)(C)c1cc(C(C)(C)C)c2oc(=O)c(-c3nc4ccccc4[nH]3)cc2c1	-17.7%	-11.3%
CS(=O)(=O)N1CCc2cc(C(=O)c3cc4cc(Br)ccc4o3)ccc21	20µM*	1.7%
Cc1nc2ccccc2nc1SCC(=O)N(C)C(C)c1ccc(F)cc1 (stereo not given)	28.2µM*	35.5µM*
Cc1c(C(=O)C(=O)N(Cc2ccccc2)C(C)C)c2ccccc2n1C	-10.2%	59.4%
COC(=O)Cc1c(C)c2ccc(OCc3ccccc3F)c(C)c2oc1=O	173.1%	15.5%
O=C(CSc1nnnn1C1CC1)N1CCCC1c1ccc2c(c1)OCCO2 (stereo not given)	4.3%	-5.0%
CCCn1ccc2c(OCC(=O)NCc3ccc(C)cc3)cccc2c1=O	-9.9%	12.6%
CCn1c(SCC(=O)Nc2ccccc2C(=O)OC)nc2ccsc2c1=O	-12.3%	8.7%
Cc1nc2sc3c(c2c2nc(C(=O)NCc4ccccc4)nn12)CC(C)(C)OC3	0.5%	3.1%
O=C(NC1(C(F)(F)F)C(=O)Nc2c1c(=O)[nH]c(=O)n2-c1ccc(F)cc1)c1ccco1 (stereo not given)	4.0%	-5.1%
O=C(O)c1cccc(-c2noc(-c3ccccc3F)n2)c1	2.51µM*	-6.2%
CC(C)(C)c1ccc2c(c1)OCCOCCOCCOCCO2	-11.4%	-24.1%
Cc1ccc(Cl)cc1NC(=O)c1n[nH]c(=O)c2ccccc12	0.6%	-4.2%
CC(C)(C)c1ccc2c(c1)OCCOCCOCCOc1cc(C(C)(C)C)ccc1OCCOCCOCCO2	?	28.2µM*
Cc1[nH]c(I)c(C)c1C=O	0.0%	46.9%
CC(C)NC(=O)Nc1c(NC2CCCCC2)c2ccccc2oc1=O	0.0%	40.9%
Cc1cccc(Nc2nc(-c3ccc(C)cc3C)cs2)c1	50.6%	?
COc1ccc(CNCCc2ccc(F)cc2)cc1	0.0%	3.5%[1.06 µM]
COc1ccccc1CNC(=O)CN1C(=O)CCCc2ccccc21	-3.9%	-3.3%
